TrxR1 inh – qHTS Assay for Inhibitors of Mammalian Selenoprotein Thioredoxin Reductase 1 (TrxR1): qHTS; 1% of 390,000 active; recombinant rTrxR1, NADPH fluorescence consumption, selenite substrate; Potency, µM (series often up to 114 µM), hits mostly inhibitors; AID 588453, 2011; Thioredoxin reductase 1, cytoplasmic (Rattus norvegicus), O89049; also: nearly all actives have a fitted effect of over 65% in size
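Rat TrxR1 (90 nM in the dispensed reagent) was pre-reduced with 400 uM NADPH for 5 min at room temperature, then incubated with compound for 15 min. After 400 uM selenite was added, NADPH fluorescence (Ex 340/Em 450 nm) was followed for 8 min.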
Apoferritin bind – qHTS Assay for Identification of Novel General Anesthetics. apoferritin/1-aminoanthracene competitive binding, fluorescence. 0.074% of 350,000 active. AID 485281, 2010. Potency, µM (titrated, usually from 77.5 µM), hits mostly inhibitors. Ferritin light chain (Equus caballus), P02791; also: nearly all actives have a fitted effect of over 20% in size
Target sequence (P02791 2-175 limits assumed): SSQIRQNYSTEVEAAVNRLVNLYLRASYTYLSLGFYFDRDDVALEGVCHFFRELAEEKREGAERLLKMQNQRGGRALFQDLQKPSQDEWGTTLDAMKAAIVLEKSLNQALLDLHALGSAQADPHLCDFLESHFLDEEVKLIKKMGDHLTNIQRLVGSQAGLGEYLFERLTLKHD
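Apoferritin-based anesthetic binding model; compound displacement of fluorescent 1-AMA measured as endpoint fluorescence after 10 minutes at room temperature, scaled to free-ligand and complex controls.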
mIDH1 inhibitor – qHTS for Inhibitors of mutant isocitrate dehydrogenase 1 (IDH1): qHTS. 0.093% of 390,000 active. Isocitrate dehydrogenase [NADP] cytoplasmic (Homo sapiens), O75874. IDH1-R132H enzyme, NADPH consumption, diaphorase/resazurin fluorescence. Potency, µM (doses to about 76.6 µM), most hits filed as inhibitors. AID 602179, 2012; also: nearly all actives have a fitted effect of over 65% in size
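IDH1-R132H (0.5 ug/mL) preincubated 30 min with compound, then NADPH (0.016 mM) and alpha-KG (2 mM) added; 80 min at RT, pH 7.5. Remaining NADPH coupled via diaphorase/resazurin to fluorescence (540/590 nm); concentration-response curves normalized to no-enzyme control.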
TrxR1 substrate – qHTS Assay for Substrates of Mammalian Selenoprotein Thioredoxin Reductase 1 (TrxR1): qHTS. Potency, µM (highest dose often 114 µM). purified TrxR1 substrate turnover, NADPH consumption readout. 0.01% of 390,000 active. AID 588456, 2011; also: nearly all actives have a fitted effect of over 50% in size
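Rat TrxR1, dispensed at 90 nM, was prereduced with 400 uM NADPH (final) for 5 min at ~22 deg C, then incubated with compound 15 min before 400 uM selenite. A first-read NADPH fluorescence drop versus no-compound background flagged substrates.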
Glioma ERSR ind – qHTS for Inducers of the Endoplasmic Reticulum Stress Response (ERSR) in Human Glioma: qHTS; U87-MG GRP78 promoter luciferase reporter, 16 h; Potency, µM, hits mostly activators; 0.02% of 420,000 active; AID 602332, 2012; also: series mostly up to about 76 µM; nearly all actives have a fitted effect of over 35% in size
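Stably transfected U87-MG glioma cells carrying a GRP78-based luciferase sensor; 16 h compound incubation. Luminescence end-point read 10 min after Bright-Glo addition at room temperature.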
12-LOX inh – Primary qHTS assay for inhibitors of human arachidonate 12S-lipoxygenase (ALOX12): Round 2; Polyunsaturated fatty acid lipoxygenase ALOX12 (Homo sapiens), P18054; purified 12hLO, xylenol orange hydroperoxide absorbance; 1.1% of 580,000 active; Potency, µM (doses to about 108 µM), hits mostly inhibitors; AID 1671190, 2021
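Purified human 12hLO (150 nM final) in 25 mM Hepes, 0.01% Triton X-100, pH 7.0 was preincubated 15 min at room temperature with compound. Then 40 uM arachidonic acid was added, 30 min. Hydroperoxide was read by Fe-XO absorbance ratio 573/405 nm.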
Resorufin autofl – qHTS for Inhibitors of mutant isocitrate dehydrogenase 1 (IDH1): Cherrypicks Autofluorescence Interference; inhibition of signal, % at 51.2 µM; AID 623980, 2012; 750 tested, under 10 active; shares compounds with mIDH1 inhibitor; Resorufin detection reagent fluorescence interference, cell-free
IDH1 WT – qHTS for Inhibitors of mutant isocitrate dehydrogenase 1 (IDH1): Cherrypicks in WT IDH1; shares compounds with mIDH1 inhibitor; WT IDH1 enzyme, NADPH diaphorase/resazurin fluorescence; Potency, µM (highest dose often 115 µM), actives largely listed as inhibitors; 9% of 750 active; AID 623995, 2012; also: nearly all actives have a fitted effect of over 55% in size
IDH1 R132H conf – qHTS for Inhibitors of mutant isocitrate dehydrogenase 1 (IDH1): Confirmation of Cherrypicks; shares compounds with mIDH1 inhibitor; IDH1 R132H enzyme, NADPH diaphorase/resazurin fluorescence; Potency, µM (highest dose often 76.6 µM), usual class: inhibitors; 83% of 750 active; also: nearly all actives have a fitted effect of over 50% in size
Numbers stand for hits. The list is not random: actives were taken first. Their share in the collection is about 1.7%. Calls follow the shape of the dose curve; as a rule, active = well fitted curve in the direction sought with a large enough effect; inconclusive = small, poorly fitted or top-dose-only effect, or another doubt; inactive = no such curve, though single readings can be large; an effect the other way counts as inactive or inconclusive.

Screening CC[C@]12c3[nH]c4cc(-c5ccco5)ccc4c3CCN1C(=O)[C@@H](CC(=O)NC/C=C(\C)CCC=C(C)C)C[C@@H]2C(=O)N1CCN(C(=O)c2ccco2)CC1 returned TrxR1 inh inactive, mIDH1 inhibitor inactive, TrxR1 substrate inactive and Glioma ERSR ind inactive.
`CCCCCCC(=O)O` gave TrxR1 inh inactive, mIDH1 inhibitor inactive, TrxR1 substrate inactive, Glioma ERSR ind inactive and 12-LOX inh inactive.
Screening COc1cccc(Cn2c(=O)n(Cc3ccco3)c(=O)c3oc4ccccc4c32)c1 returned TrxR1 inh inactive, Apoferritin bind inactive, mIDH1 inhibitor inactive, TrxR1 substrate inactive, Glioma ERSR ind inactive and 12-LOX inh inactive.
Screening N#CC1=C(N)C(C#N)(C#N)C(c2ccncc2)C2CN(C(=O)OCc3ccccc3)CC=C12 (centres undefined) returned TrxR1 inh inactive, Apoferritin bind inactive, mIDH1 inhibitor 46µM, TrxR1 substrate inactive, Glioma ERSR ind inactive, 12-LOX inh inactive, Resorufin autofl inactive, IDH1 WT inactive and IDH1 R132H conf 45µM.
CCN1CCN(c2ccc(Nc3cc(N(C)C(=O)Nc4c(Cl)c(OC)cc(OC)c4Cl)ncn3)cc2)CC1 was read as 12-LOX inh inactive.
For COc1ccc(-c2noc(COC(=O)c3nn(C)c4ccccc34)n2)cc1 the results were 12-LOX inh inactive.
Screening COc1ccc(C2c3c(-c4ccccc4O)n[nH]c3C(=O)N2Cc2ccco2)cc1 (centres undefined) returned TrxR1 inh inactive, Apoferritin bind inactive, mIDH1 inhibitor inconclusive, TrxR1 substrate inactive, Glioma ERSR ind inactive, 12-LOX inh inactive, Resorufin autofl inactive, IDH1 WT inactive and IDH1 R132H conf 32µM.
`S=C(NN=C1CCCCCC1)Nc1ccc(Cl)cc1` gave TrxR1 inh inconclusive, Apoferritin bind inactive, mIDH1 inhibitor inactive, TrxR1 substrate inactive, Glioma ERSR ind inactive and 12-LOX inh inconclusive.
Screening CNC(=O)/C(C#N)=C/c1c(N(Cc2ccccc2)Cc2ccccc2)nc2ccccn2c1=O returned TrxR1 inh inactive, Apoferritin bind inactive, mIDH1 inhibitor 52µM, TrxR1 substrate inactive, Glioma ERSR ind inactive, 12-LOX inh inconclusive, Resorufin autofl inactive, IDH1 WT inactive and IDH1 R132H conf 25µM.
Screening Cc1cc(C)c(-c2n[nH]c3c2C(c2ccccc2F)N(Cc2ccco2)C3=O)c(O)c1 (centres undefined) returned TrxR1 inh inactive, Apoferritin bind inconclusive, mIDH1 inhibitor inconclusive, TrxR1 substrate inactive, Glioma ERSR ind inactive, 12-LOX inh inactive, Resorufin autofl inactive, IDH1 WT inactive and IDH1 R132H conf inconclusive.
